Test results reported in PubChem BioAssay (NCATS).
Inconclusive results are not listed. The source holds several records for some structures; these can differ, active in one and inactive in another. Calls of active or inactive are those of the source. Calls come from the whole dose curve; as a rule, active = well fitted inhibition curve with a large enough effect; inconclusive = small, poorly fitted or top-dose-only effect; inactive = no such curve, though single readings can be large or run the other way.
% is set by controls: 0 for no effect and ±100 for the full control effect; potency is the fitted concentration of half-maximal effect.

Each molecule was assayed against Cytochrome P450 2C19 (Homo sapiens) (UniProt P33261) (assay: qHTS Assay for Inhibitors and Substrates of Cytochrome P450 2C19 (AID 899; note: nearly all actives have a fitted effect of over 60% in size)). Conditions: recombinant CYP2C19, luciferin-H EGE luminescence; series mostly up to 57.1 µM; activity, negative = inhibition: at the top concentration.
Cytochrome P450 2C19 (Homo sapiens), sequence (P33261 whole entry, looked up): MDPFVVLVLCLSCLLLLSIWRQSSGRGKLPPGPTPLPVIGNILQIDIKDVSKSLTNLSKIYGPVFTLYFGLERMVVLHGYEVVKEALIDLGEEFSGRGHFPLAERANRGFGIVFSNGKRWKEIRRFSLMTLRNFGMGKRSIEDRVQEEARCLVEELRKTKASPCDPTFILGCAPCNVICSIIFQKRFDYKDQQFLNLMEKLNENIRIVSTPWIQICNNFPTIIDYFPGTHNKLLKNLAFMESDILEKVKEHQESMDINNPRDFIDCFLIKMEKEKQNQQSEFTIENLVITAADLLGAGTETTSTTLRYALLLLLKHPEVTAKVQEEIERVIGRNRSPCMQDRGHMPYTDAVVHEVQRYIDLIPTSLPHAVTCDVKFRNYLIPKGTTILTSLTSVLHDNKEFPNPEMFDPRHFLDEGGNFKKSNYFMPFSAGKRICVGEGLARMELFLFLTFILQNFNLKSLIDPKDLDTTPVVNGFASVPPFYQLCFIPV
Description: NIH Molecular Libraries Screening Centers Network [MLSCN]
NIH Chemical Genomics Center [NCGC]
The P450 gene superfamily is involved in the metabolism and clearance of xenobiotics. This assay used human CYP2C19 to measure the hydroxylation of ethylene glycol ester of 6' deoxyluciferin (Luciferin-H EGE; […]) to luciferin. The luciferin is then measured by luminescence after the addition of a luciferase detection reagent. Luciferin-H EGE concentration in the assay was equal to its KM for CYP2C19. Inhibitors and some substrates limit the production of luciferin, and decrease measured luminescence.
NCGC Assay Protocol Summary:
Two uL of enzyme and substrate mix (final concentrations: 5nM CYP2C19, 10uM Luciferin-H EGE, 50mM KPO4) were dispensed into a white, solid bottom 1536-well microtiter plate. 23nL of compound was transferred by a pin tool. The plate was incubated at 37C for 10 min. Two uL of an NADPH regeneration solution (Promega supplied reagent) was dispensed and the reaction was allowed to continue for 60 min at 37C. Then the reaction was stopped by reconstituted luciferin detection buffer. After another 20 min of incubation the plate was read on the ViewLux (Perkin Elmer) at 60 sec exposure and 2x2 binning. This protocol was carried out with Promega-Glo reagents and further information can be found at http://www.promega.com/tbs/tb325/tb325.pdf. Data were normalized to the to AC100 inhibition (57uM ketoconazole).
Keywords: P450, CYP2C19, Luciferase, MLSMR, MLSCN, NIH Roadmap, qHTS, NCGC
With `COc1ccccc1N1CCNCC1` the “activity, negative = inhibition” value was 65.4% (inactive). With `COc1ccc(Cc2nccc3cc(OC)c(OC)cc23)cc1OC` the Potency was 5.01 µM (active). For `C=C(C)[C@H]1Cc2c(ccc3c2O[C@@H]2COc4cc(OC)c(OC)cc4[C@@H]2C3=O)O1`, the Potency was 1 µM (active). With `O=[N+]([O-])c1cc([As](=O)(O)O)ccc1O` the “activity, negative = inhibition” value was 55% [at 25.6 µM] (inactive). For `CCCN(CCC)CCc1cccc2c1CC(=O)N2`, the “activity, negative = inhibition” value was 99.3% (inactive). With `CCOC(=O)c1ncn2c1CN(C)C(=O)c1cc(F)ccc1-2` the Potency was 1.58 µM (active). In the case of `NCC1(CC(=O)O)CCCCC1`, the “activity, negative = inhibition” value is reported as -41.8% (inactive). In the case of `N#CC(C#N)=Cc1ccc(O)c(O)c1`, the “activity, negative = inhibition” value is reported as -6.43% (inactive). In the case of `CC(C)C(=O)Nc1ccc([N+](=O)[O-])c(C(F)(F)F)c1`, the “activity, negative = inhibition” value is reported as -43.7% (inactive). For `c1ccc(C2CC2)c(OCC2=NCCN2)c1`, the “activity, negative = inhibition” value was 46.8% (inactive).
